PubChem BioAssay (NCATS)

Key:
[1] = qHTS profiling for inhibitors of Plasmodium falciparum (3D7) proliferation (AID 743322);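 further: infected erythrocytes exposed to compound for 72 h before lysis; 100% = DMSO vehicle wells and 0% = 0.29 µM artemisinin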; details: P. falciparum 3D7 proliferation; at 28.7 µM (top of the series)
In short: (§1)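 Parasite DNA was quantified by SYBR Green I fluorescence (ex 485, em 535 nm) after overnight lysis in saponin/Triton buffer at room temperature. Cultures at 0.3% parasitemia and 2.5% hematocrit were first exposed to compound for 72 h at 37 C; signals were normalised to artemisinin (0.29 uM) and vehicle wells.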

[2] = qHTS profiling for inhibitors of Plasmodium falciparum (DD2) proliferation (AID 743323); details: lower = more inhibition; at 28.7 µM (top of the series)
In short: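 P. falciparum Dd2-infected erythrocytes (0.3% parasitemia, 2.5% hematocrit) exposed 72 h at 37 C, 5% CO2. Lysis with SYBR Green, overnight at room temperature, fluorescence 485/535 nm; normalized to 0.29 uM artemisinin and DMSO.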

[3] = qHTS profiling for inhibitors of Plasmodium falciparum (HB3) proliferation (AID 743324); details: Plasmodium falciparum HB3 blood-stage proliferation; at 28.7 µM (top of the series);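 further: 100% = DMSO vehicle wells and 0% = artemisinin-treated control wells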
In short: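 SYBR Green fluorescence (485 ex/535 em) of lysed cultures, incubated overnight at room temperature in the dark, quantifies parasite DNA. Infected erythrocytes at 0.3% parasitemia and 2.5% hematocrit were exposed 72 h; values normalized to DMSO and 0.29 uM artemisinin controls.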

[4] = qHTS profiling of the MIPE4 collection as inhibitors of Plasmodium falciparum (3D7) proliferation (AID 743344);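 further: scaled between DMSO vehicle wells and 0.29 µM artemisinin as full inhibition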; details: P. falciparum 3D7 in erythrocytes, SYBR Green DNA fluorescence, 72 h; at 28.5 µM (top of the series) unless noted
In short: as §1

[5] = qHTS profiling of the MIPE4 collection as inhibitors of Plasmodium falciparum (DD2) proliferation (Rep 2) (AID 743346); details: P. falciparum Dd2 in erythrocytes, SYBR Green DNA, 72 h; at 28.5 µM (top of the series) unless noted
In short: as §1

[6] = qHTS profiling of the MIPE4 collection as inhibitors of Plasmodium falciparum (HB3) proliferation (AID 743347);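 further: plate controls were DMSO vehicle wells for no effect and artemisinin wells for full effect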; details: P. falciparum HB3 in erythrocytes, SYBR Green DNA, 72 h; at 28.5 µM (top of the series) unless noted
In short: as §1

[7] = High-throughput drug toxicity screening in the BPDCN cell line Gen2.2 (AID 1224824); details: Gen2.2 BPDCN cells; at 45.8 µM (top of the series) unless noted;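 further: cells exposed to compounds for 48 h before reading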
In short: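 Gen2.2, 500 cells/well, phenol red-free RPMI/10% FBS/Pen-Strep; 48 h cpd, 37 °C/5% CO2; CTG lum, 15 min RT. Norm: DMSO = 100%, bortezomib 9.2 uM final = 0%.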

[8] = High-throughput drug toxicity screening in the BPDCN cell line Cal-1 (AID 1224825); details: Cal-1 BPDCN cell viability, qHTS; at 45.8 µM (top of the series) unless noted;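 further: cells exposed to compounds for 48 h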
In short: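 Percent activity derived from CellTiter-Glo luminescence, scaling DMSO to 100% and 9.2 uM final bortezomib to 0%. BPDCN Cal-1 cells (500/well, RPMI plus 10% FBS) incubated with compounds 48 hours at 37C before reading.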

[9] = qHTS profiling of the MIPE4 collection as inhibitors of Plasmodium falciparum (DD2) proliferation (AID 743345); details: P. falciparum Dd2 in erythrocytes, SYBR Green DNA, 72 h; at 28.5 µM (top of the series) unless noted
In short: as §1

O=C(Nc1cc(C(F)(F)F)cc(C(F)(F)F)c1)c1cc(Cl)ccc1O
remaining parasite growth % (stronger effect = lower value) [1]: -1.15%
activity, percent of control [2]: 0.0029%
remaining proliferation (% of control), lower = more inhibition [3]: -0.617%
parasite growth, % of DMSO control [4]: 5.26%
parasite growth, % of control (lower = inhibition) [5]: 14.1%
growth, % of control [6]: 5.57%
cell viability, % of control (lower = more cytotoxic) [7]: 7.43%
viability (% of control) [8]: 2.38%

CCCCN1CCC(CNC(=O)c2c3n(c4ccccc24)CCCO3)CC1
parasite growth, % of DMSO control [4]: 25.9%
cell viability, % of control (lower = more cytotoxic) [7]: 110%
viability (% of control) [8]: 9.06%

N#CCNC(=O)c1ccc(-c2ccnc(Nc3ccc(N4CCOCC4)cc3)n2)cc1
remaining parasite growth % (stronger effect = lower value) [1]: 5.35%
activity, percent of control [2]: 14%
remaining proliferation (% of control), lower = more inhibition [3]: 10.2%
parasite growth, % of DMSO control [4]: 4.16%
growth, % of control [6]: 4.94%
cell viability, % of control (lower = more cytotoxic) [7]: 55.1%
viability (% of control) [8]: 32.6%

CCCCCN(CCC12CC3CC(CC(C3)C1)C2)C(=O)NCCCc1ccncc1
remaining parasite growth % (stronger effect = lower value) [1]: 7.44%
activity, percent of control [2]: 32.6%
remaining proliferation (% of control), lower = more inhibition [3]: 7.47%
parasite growth, % of DMSO control [4]: 6.26%
parasite growth remaining, % of DMSO control (lower = more inhibition) [9]: 11.7%
parasite growth, % of control (lower = inhibition) [5]: 13.6%
growth, % of control [6]: 6.74%
cell viability, % of control (lower = more cytotoxic) [7]: 111%
viability (% of control) [8]: 94.4%

CC1(C)CCC(c2ccc(Cl)cc2)=C(CN2CCN(c3ccc(C(=O)NS(=O)(=O)c4ccc(N[C@H](CCN5CCOCC5)CSc5ccccc5)c(S(=O)(=O)C(F)(F)F)c4)cc3)CC2)C1
remaining parasite growth % (stronger effect = lower value) [1]: 0.209%
activity, percent of control [2]: 2.76%
remaining proliferation (% of control), lower = more inhibition [3]: -0.0239%
parasite growth, % of DMSO control [4]: 17.1%
parasite growth, % of control (lower = inhibition) [5]: 16.8%
growth, % of control [6]: 9.9%
cell viability, % of control (lower = more cytotoxic) [7]: 7.3%
viability (% of control) [8]: 16.1%

CN1CCN(c2cc(C(=O)Nc3ccc4c(c3)-c3c(c(C(N)=O)nn3-c3ccc(F)cc3)CC4)c(Cl)cn2)CC1
remaining parasite growth % (stronger effect = lower value) [1]: -2.46%
activity, percent of control [2]: 0.473%
remaining proliferation (% of control), lower = more inhibition [3]: -0.224%
parasite growth, % of DMSO control [4]: 4.93%
parasite growth remaining, % of DMSO control (lower = more inhibition) [9]: 7.41%
parasite growth, % of control (lower = inhibition) [5]: 16.2%
growth, % of control [6]: 3.51%
cell viability, % of control (lower = more cytotoxic) [7]: 5.17%
viability (% of control) [8]: 3.02%

C[C@@H]1CN(CC(=O)Nc2ccc3c(c2)Cc2cccc(-c4cc(=O)cc(N5CCOCC5)o4)c2S3)C[C@H](C)O1
remaining parasite growth % (stronger effect = lower value) [1]: -0.753%
activity, percent of control [2]: 3.61%
remaining proliferation (% of control), lower = more inhibition [3]: -0.663%
parasite growth, % of DMSO control [4]: 7.08%
parasite growth remaining, % of DMSO control (lower = more inhibition) [9]: 20.9%
parasite growth, % of control (lower = inhibition) [5]: 9.57%
growth, % of control [6]: 2.59%
cell viability, % of control (lower = more cytotoxic) [7]: 11.9%
viability (% of control) [8]: 13.3%

O=C(C=Cc1cccc(S(=O)(=O)Nc2ccccc2)c1)NO
remaining parasite growth % (stronger effect = lower value) [1]: 0.201%
activity, percent of control [2]: 0.981%
remaining proliferation (% of control), lower = more inhibition [3]: 0.6%
parasite growth remaining, % of DMSO control (lower = more inhibition) [9]: 6.53% [at 57.5 µM]
parasite growth, % of control (lower = inhibition) [5]: 18.3% [at 57.5 µM]
growth, % of control [6]: 8.45% [at 57.5 µM]
cell viability, % of control (lower = more cytotoxic) [7]: 8.69% [at 92.2 µM]
viability (% of control) [8]: 3.98% [at 92.2 µM]

CN1CCN(c2ccc3nc(-c4c(N)c5c(F)cccc5[nH]c4=O)[nH]c3c2)CC1
remaining parasite growth % (stronger effect = lower value) [1]: -2.13%
activity, percent of control [2]: -0.739%
remaining proliferation (% of control), lower = more inhibition [3]: -3.26%
parasite growth, % of DMSO control [4]: 3.66%
parasite growth remaining, % of DMSO control (lower = more inhibition) [9]: 6.04%
parasite growth, % of control (lower = inhibition) [5]: 7.17%
growth, % of control [6]: 2.91%
cell viability, % of control (lower = more cytotoxic) [7]: 9.8%
viability (% of control) [8]: 3.34%
